Measurements as given in PubChem BioAssay AID1159580 (chemical genetic matrix, 2015).
Where “and” joins values, the source holds several entries; their conditions need not be identical. Equal entries are not always repeated. Hit rate of the full screen: of about 5,500 compounds, about 2,000 (36%) were called active. Roughly 18% stayed inconclusive and do not appear here. Cut-off read from the data, not from the text of the source: active = normalized growth mostly below about 0.91 (no sharp cut-off); inconclusive = no clear call, values can overlap the other calls; inactive = mostly above about 0.92. The list shows a part of the results.

Assay: chemical genetic growth profiling, strain panel (AID 1159580);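 note: tested at 20 µM; growth read once vehicle control cultures reached saturation at 30 °C; 1 = growth at the plate median or of vehicle wells; lower values mean less growth of the strain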
Conditions: S. cerevisiae deletion strains, growth OD

Measured: normalized growth

CC(=O)Oc1cc(OC(C)=O)c2c(c1)O[C@H](c1ccc(OC(C)=O)c(OC(C)=O)c1)[C@@H](OC(C)=O)C2
inactive: locus YAL013W, strain DEP1, stronger effect = lower value 1 | locus YAL021C, strain ccr4, stronger effect = lower value 1 | locus YAL026C, strain drs2, stronger effect = lower value 0.995 | locus YAL030W, strain snc1, stronger effect = lower value 1 | locus YBL061C, strain skt5, stronger effect = lower value 1 | locus YBR009C, strain hhf1, stronger effect = lower value 1.02 | locus YBR021W, strain FUR4, stronger effect = lower value 0.975 | locus YBR023C, strain chs3, stronger effect = lower value 1 | locus YBR171W, strain sec66, stronger effect = lower value 1 | locus YBR229C, strain ROT2, stronger effect = lower value 0.992 | locus YBR231C, strain swc5, stronger effect = lower value 0.99 | locus YBR279W, strain paf1, stronger effect = lower value 1 | locus YCL011C, strain gbp2, stronger effect = lower value 1 | locus YCL016C, strain dcc1, stronger effect = lower value 1 | locus YCL029C, strain bik1, stronger effect = lower value 0.965 | locus YCL061C, strain MRC1, stronger effect = lower value 0.994 | locus YCL069W, strain vba3, stronger effect = lower value 1 | locus YCR088W, strain abp1, stronger effect = lower value 1 | locus YDL005C, strain med2, stronger effect = lower value 1 | locus YDL035C, strain GPR1, stronger effect = lower value 0.995 | locus YDL040C, strain nat1, stronger effect = lower value 1 | locus YDL074C, strain BRE1, stronger effect = lower value 0.99 | locus YDL101C, strain DUN1, stronger effect = lower value 0.994 | locus YDL134C, strain PPH21, stronger effect = lower value 1.04 | locus YDL185W, strain tfp1, stronger effect = lower value 0.972 | locus YDL192W, strain arf1, stronger effect = lower value 0.98 | locus YDR001C, strain nth1, stronger effect = lower value 1 | locus YDR069C, strain doa4, stronger effect = lower value 0.994 | locus YDR101C, strain arx1, stronger effect = lower value 0.961 | locus YDR137W, strain rgp1, stronger effect = lower value 1.02 | locus YDR159W, strain sac3, stronger effect = lower value 0.999 | locus YDR162C, strain NBP2, stronger effect = lower value 0.997 | locus YDR195W, strain ref2 0.966 | locus YDR297W, strain sur2, stronger effect = lower value 1.01 | locus YDR318W, strain mcm21, stronger effect = lower value 1.01 | locus YDR334W, strain swr1, stronger effect = lower value 1 | locus YDR335W, strain msn5, stronger effect = lower value 0.997 | locus YDR388W, stronger effect = lower value 0.978 | locus YDR392W, strain spt3, stronger effect = lower value 0.927 | locus YDR502C, strain sam2, stronger effect = lower value 0.984 | locus YEL003W, strain gim4, stronger effect = lower value 1 | locus YEL037C, strain rad23, stronger effect = lower value 1 | locus YEL061C, strain CIN8 (second series), stronger effect = lower value 0.998 | locus YEL061C, strain CIN8, stronger effect = lower value 1 | locus YER015W, strain faa2, stronger effect = lower value 0.995 | locus YER016W, strain bim1, stronger effect = lower value 0.999 | locus YER110C, stronger effect = lower value 0.97 | locus YER111C, strain swi4, stronger effect = lower value 1 | locus YER155C, strain BEM2 (second series), stronger effect = lower value 1 | locus YER155C, strain BEM2, stronger effect = lower value 1 | locus YER167W, strain BCK2, stronger effect = lower value 1 | locus YFR010W, strain ubp6, stronger effect = lower value 1 | locus YGL078C, strain dbp3, stronger effect = lower value 0.979 | locus YGL086W, strain mad1, stronger effect = lower value 0.955 | locus YGL167C, strain pmr1, stronger effect = lower value 1 | locus YGL173C, strain kem1, stronger effect = lower value 1.01 | locus YGL227W, strain vid30, stronger effect = lower value 0.993 | locus YGL240W, strain doc1, stronger effect = lower value 1 | locus YGL248W, strain PDE1, stronger effect = lower value 0.993 | locus YGL253W, strain hxk2, stronger effect = lower value 0.997 | locus YGR078C, strain PAC10, stronger effect = lower value 0.991 | locus YGR135W, strain pre9, stronger effect = lower value 0.992 | locus YGR229C, strain SMI1, stronger effect = lower value 0.992 | locus YGR252W, strain gcn5, stronger effect = lower value 1.1 | locus YHR013C, strain ard1, stronger effect = lower value 0.967 | locus YHR027C, strain rpn1, stronger effect = lower value 1 | locus YHR030C, strain SLT2, stronger effect = lower value 0.998 and 0.994 | locus YHR079C, strain IRE1 (second series), stronger effect = lower value 0.98 | locus YHR079C, strain IRE1, stronger effect = lower value 0.98 | locus YHR094C, strain hxt1, stronger effect = lower value 0.985 | locus YHR129C, strain ARP1, stronger effect = lower value 1 | locus YHR142W, strain chs7, stronger effect = lower value 1.02 | locus YHR200W, strain rpn10, stronger effect = lower value 0.982 | locus YIL066C, strain RNR3, stronger effect = lower value 0.978 | locus YIL073C, strain SPO22, stronger effect = lower value 1.01 | locus YIL125W, strain kgd1, stronger effect = lower value 0.975 | locus YIR030C, strain dcg1, stronger effect = lower value 0.982 | locus YJL092W, strain hpr5, stronger effect = lower value 0.997 | locus YJL095W, strain BCK1 (second series), stronger effect = lower value 1 | locus YJL095W, strain BCK1, stronger effect = lower value 1.02 and 0.979 | locus YJL115W, strain asf1, stronger effect = lower value 0.99 | locus YJL129C, strain trk1, stronger effect = lower value 0.995 | locus YJL134W, strain LCB3, stronger effect = lower value 0.997 | locus YJL154C, strain vps35, stronger effect = lower value 0.997 | locus YJL164C, strain tpk1, stronger effect = lower value 1 | locus YJL166W, strain qcr8, stronger effect = lower value 1.01 | locus YJL168C, strain set2, stronger effect = lower value 0.981 | locus YJL187C, strain SWE1 (second series), stronger effect = lower value 0.985 | locus YJL187C, strain SWE1, stronger effect = lower value 1 | locus YJR043C, strain POL32, stronger effect = lower value 1.01
